Test results taken from the OligoGym collection.

Target: TMEM90B
Experiment: pooled miR-30 sensor sort-seq; sequence = guide strand
Settings: shRNA
Note: reference of the scale not given here.

Sequence	sensor-assay potency score (higher = more potent)
TGTGTCGCTTGAGTAGTCGCTC	0.302
TTGTATATTGCTAATGCGGTGG	-0.114
TATTTCTCAGCATTCATCTGGT	0.677
TTTCTCAGCATTCATCTGGTAA	-0.53
TTAATTAAACCATTCCTCTTGC	0.249
TTGAGTAGTCGCTCTCCAGCTC	-0.0875
TCGATGAAGGTGGTCTCGCAGC	-1.08
TCACTCTCTGTGTCGCTTGAGT	-1.01
ATCATTTGTACTGTACAGCATC	-1.17
TTATTTCTCAGCATTCATCTGG	0.827
TAGAGGATGATGTTGGGCCGGT	-0.523
TTCATCTGGTAACTTAAGCAGC	-0.817

Target: TMOD3
Experiment: as above
Settings: shRNA

Sequence	sensor-assay potency score (higher = more potent)
TTTTTGTTATAGCATTAGCTGC	-1.37
TTTCATTATCTCTTAACGCATC	-0.758
TAGTTCTCTTCAAACTCTCTTC	-0.63
TTTTTCTTCTGTAAAAGTCTGT	0.6
TTTTCTTCTGTAAAAGTCTGTA	-0.198
TAACGCATCAATCAGTGCCAGA	-1.33
TTACAATTTGATAACAACTAAA	-1.42
TATAGCATTAGCTGCTCTGGTT	-0.335
TTATATTACAGAACTTTGTATT	-0.879
TTCAACAAGATGAGCATCGTTT	-0.31
TTACAGAACTTTGTATTCGTTA	0.0652
TAGGGCACATAGTCTTCCCTGT	-0.185

Target: TNFAIP2
Experiment: as above
Settings: shRNA

Sequence	sensor-assay potency score (higher = more potent)
TAGCTCCAGAGCTCGGTCCATC	-1.52
TCAACATACATACAAAAGCAGT	-1.49
TATCGTTTACAAAGAGTCCTTG	-0.0149
TTGGCAATAACATTGGCCCTGT	-0.0405
TAATTCGTCAGCTGCTTGCCTC	-0.825
TTCTGTCTTCCATTCCACCATT	-1.13
TATCAAACACGCTAACTCCTAC	-0.68
TCAATCTTGATGGCACTGGGGT	-0.553
TTTCTCTTCCAGTTCTGTCTTC	-0.182
TTCTGCTCCATGGACATCCGGA	-0.115
TCGGACATGTAAACAAACCAAG	-1.46
TATCTGTGAGCCCAAGTCCAGC	-1.63
